# Assay results published in PubChem BioAssay AID1159580 (chemical genetic matrix, 2015).
# Where “and” joins values, the source holds several entries; their conditions need not be identical. Identical values can stand only once. The campaign covered roughly 5,500 compounds. About 2,000 (36%) were called active. Another 18% or so got no clear call; they are omitted. The list shows a part of the results. Values without a mark were called inactive. Rule as the data show it: active = normalized growth mostly below about 0.91 (no sharp cut-off); inconclusive = no clear call, values can overlap the other calls; inactive = mostly above about 0.92.
# Assay: chemical genetic growth profiling, strain panel (AID 1159580);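 also: tested at 20 µM; growth read once vehicle control cultures reached saturation at 30 °C; 1 = growth at the plate median or of vehicle wells; lower values mean less growth of the strain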
# Conditions: S. cerevisiae deletion strains, growth OD
structure (smiles),measurement,setting,value
ClC(Cl)=C(c1ccc(Cl)cc1)c1ccc(Cl)cc1,normalized growth,"locus YAL013W, strain DEP1, stronger effect = lower value",0.976
same,normalized growth,"locus YAL021C, strain ccr4, stronger effect = lower value",0.995
same,normalized growth,"locus YAL026C, strain drs2, stronger effect = lower value",0.999
same,normalized growth,"locus YAL030W, strain snc1, stronger effect = lower value",0.982
same,normalized growth,"locus YBL061C, strain skt5, stronger effect = lower value",0.985
same,normalized growth,"locus YBR009C, strain hhf1, stronger effect = lower value",0.987
same,normalized growth,"locus YBR021W, strain FUR4, stronger effect = lower value",1
same,normalized growth,"locus YBR023C, strain chs3, stronger effect = lower value",0.983
same,normalized growth,"locus YBR171W, strain sec66, stronger effect = lower value",0.986
same,normalized growth,"locus YBR229C, strain ROT2, stronger effect = lower value",0.957
same,normalized growth,"locus YBR231C, strain swc5, stronger effect = lower value",0.976
same,normalized growth,"locus YBR279W, strain paf1, stronger effect = lower value",0.994
same,normalized growth,"locus YCL011C, strain gbp2, stronger effect = lower value",1
same,normalized growth,"locus YCL016C, strain dcc1, stronger effect = lower value",0.993
same,normalized growth,"locus YCL029C, strain bik1, stronger effect = lower value",0.941
same,normalized growth,"locus YCL061C, strain MRC1, stronger effect = lower value",0.983
same,normalized growth,"locus YCL069W, strain vba3, stronger effect = lower value",0.995
same,normalized growth,"locus YCR088W, strain abp1, stronger effect = lower value",0.998
same,normalized growth,"locus YDL005C, strain med2, stronger effect = lower value",0.979
same,normalized growth,"locus YDL035C, strain GPR1, stronger effect = lower value",0.971
same,normalized growth,"locus YDL040C, strain nat1, stronger effect = lower value",0.994
same,normalized growth,"locus YDL074C, strain BRE1, stronger effect = lower value",1.04
same,normalized growth,"locus YDL101C, strain DUN1, stronger effect = lower value",0.948
same,normalized growth,"locus YDL134C, strain PPH21, stronger effect = lower value",0.967
same,normalized growth,"locus YDL185W, strain tfp1, stronger effect = lower value",0.964
same,normalized growth,"locus YDL192W, strain arf1, stronger effect = lower value",0.958
same,normalized growth,"locus YDR001C, strain nth1, stronger effect = lower value",0.998
same,normalized growth,"locus YDR069C, strain doa4, stronger effect = lower value",0.985
same,normalized growth,"locus YDR101C, strain arx1, stronger effect = lower value",0.963
same,normalized growth,"locus YDR137W, strain rgp1, stronger effect = lower value",1.04
same,normalized growth,"locus YDR150W, strain NUM1, stronger effect = lower value",0.945
same,normalized growth,"locus YDR159W, strain sac3, stronger effect = lower value",0.986
same,normalized growth,"locus YDR162C, strain NBP2, stronger effect = lower value",0.95
same,normalized growth,"locus YDR195W, strain ref2",1
same,normalized growth,"locus YDR297W, strain sur2, stronger effect = lower value",0.995
same,normalized growth,"locus YDR318W, strain mcm21, stronger effect = lower value",0.961
same,normalized growth,"locus YDR334W, strain swr1, stronger effect = lower value",0.986
same,normalized growth,"locus YDR335W, strain msn5, stronger effect = lower value",0.992
same,normalized growth,"locus YDR388W, stronger effect = lower value",0.949
same,normalized growth,"locus YDR392W, strain spt3, stronger effect = lower value",0.967
same,normalized growth,"locus YDR502C, strain sam2, stronger effect = lower value",0.95
same,normalized growth,"locus YEL003W, strain gim4, stronger effect = lower value",0.997
same,normalized growth,"locus YEL037C, strain rad23, stronger effect = lower value",1.01
same,normalized growth,"locus YEL061C, strain CIN8 (second series), stronger effect = lower value",0.996
same,normalized growth,"locus YEL061C, strain CIN8, stronger effect = lower value",0.966
same,normalized growth,"locus YER015W, strain faa2, stronger effect = lower value",0.983
same,normalized growth,"locus YER016W, strain bim1, stronger effect = lower value",1
same,normalized growth,"locus YER110C, stronger effect = lower value",0.946
same,normalized growth,"locus YER111C, strain swi4, stronger effect = lower value",0.991
same,normalized growth,"locus YER155C, strain BEM2 (second series), stronger effect = lower value",0.983
same,normalized growth,"locus YER155C, strain BEM2, stronger effect = lower value",0.927
same,normalized growth,"locus YER167W, strain BCK2, stronger effect = lower value",0.887 (active)
same,normalized growth,"locus YFR010W, strain ubp6, stronger effect = lower value",0.989
same,normalized growth,"locus YGL078C, strain dbp3, stronger effect = lower value",0.951
same,normalized growth,"locus YGL086W, strain mad1, stronger effect = lower value",0.955
same,normalized growth,"locus YGL167C, strain pmr1, stronger effect = lower value",0.994
same,normalized growth,"locus YGL173C, strain kem1, stronger effect = lower value",0.994
same,normalized growth,"locus YGL227W, strain vid30, stronger effect = lower value",0.995
same,normalized growth,"locus YGL240W, strain doc1, stronger effect = lower value",0.991
same,normalized growth,"locus YGL248W, strain PDE1, stronger effect = lower value",0.959
same,normalized growth,"locus YGL253W, strain hxk2, stronger effect = lower value",0.993
same,normalized growth,"locus YGR078C, strain PAC10, stronger effect = lower value",0.974
same,normalized growth,"locus YGR135W, strain pre9, stronger effect = lower value",0.966
same,normalized growth,"locus YGR229C, strain SMI1, stronger effect = lower value",0.998
same,normalized growth,"locus YGR252W, strain gcn5, stronger effect = lower value",1.03
same,normalized growth,"locus YHR013C, strain ard1, stronger effect = lower value",0.998
same,normalized growth,"locus YHR027C, strain rpn1, stronger effect = lower value",0.989
same,normalized growth,"locus YHR030C, strain SLT2, stronger effect = lower value",0.95 and 1.05
same,normalized growth,"locus YHR079C, strain IRE1 (second series), stronger effect = lower value",0.951
same,normalized growth,"locus YHR079C, strain IRE1, stronger effect = lower value",1.03
same,normalized growth,"locus YHR094C, strain hxt1, stronger effect = lower value",0.948
same,normalized growth,"locus YHR129C, strain ARP1, stronger effect = lower value",0.963
same,normalized growth,"locus YHR142W, strain chs7, stronger effect = lower value",0.986
same,normalized growth,"locus YHR200W, strain rpn10, stronger effect = lower value",0.951
same,normalized growth,"locus YIL066C, strain RNR3, stronger effect = lower value",0.929
same,normalized growth,"locus YIL073C, strain SPO22, stronger effect = lower value",0.941
same,normalized growth,"locus YIL125W, strain kgd1, stronger effect = lower value",0.948
same,normalized growth,"locus YIR030C, strain dcg1, stronger effect = lower value",0.944
same,normalized growth,"locus YJL092W, strain hpr5, stronger effect = lower value",0.999
same,normalized growth,"locus YJL095W, strain BCK1 (second series), stronger effect = lower value",0.995
same,normalized growth,"locus YJL095W, strain BCK1, stronger effect = lower value",0.961 and 1.05
same,normalized growth,"locus YJL115W, strain asf1, stronger effect = lower value",0.991
same,normalized growth,"locus YJL129C, strain trk1, stronger effect = lower value",0.964
same,normalized growth,"locus YJL134W, strain LCB3, stronger effect = lower value",0.961
same,normalized growth,"locus YJL154C, strain vps35, stronger effect = lower value",0.998
same,normalized growth,"locus YJL164C, strain tpk1, stronger effect = lower value",0.979
same,normalized growth,"locus YJL166W, strain qcr8, stronger effect = lower value",0.975
same,normalized growth,"locus YJL168C, strain set2, stronger effect = lower value",0.949
same,normalized growth,"locus YJL187C, strain SWE1 (second series), stronger effect = lower value",0.958
same,normalized growth,"locus YJL187C, strain SWE1, stronger effect = lower value",0.995
same,normalized growth,"locus YJR043C, strain POL32, stronger effect = lower value",0.966
same,normalized growth,"locus YJR066W, strain TOR1, stronger effect = lower value",0.975
